# High-throughput results deposited in PubChem by several laboratories.
# The list is not random: actives were taken first. Their share in the collection is about 28%.
# CYP2C9 act: activators of human CYP2C9; recombinant CYP2C9, luciferin-H conversion, luminescence; hits give high values; factor 1 = untreated enzyme, 0 = blocked; 1.4% of 96,000 active; activation factor at 5 µM; P11712;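 active = activation factor of 2 or more for CYP2C9 at a 5 µM dose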;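 also: 0 = sulfaphenazole-blocked wells and 1 = vehicle-only wells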
# CYP2C19 inhib: inhibitors of human CYP2C19; P33261; CYP2C19 Supersomes, luciferin-H EGE luminescence, 30 min; inhibition, % at 5 µM; 21% of 96,000 active;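 active = CYP2C19 inhibition above a set limit at 5 µM in the primary screen, cut at about 50% in these data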;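 also: plate controls were negative control wells for no effect and 2.5 mM tranylcypromine positive control for full effect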
# Target sequence (P33261 whole entry, looked up): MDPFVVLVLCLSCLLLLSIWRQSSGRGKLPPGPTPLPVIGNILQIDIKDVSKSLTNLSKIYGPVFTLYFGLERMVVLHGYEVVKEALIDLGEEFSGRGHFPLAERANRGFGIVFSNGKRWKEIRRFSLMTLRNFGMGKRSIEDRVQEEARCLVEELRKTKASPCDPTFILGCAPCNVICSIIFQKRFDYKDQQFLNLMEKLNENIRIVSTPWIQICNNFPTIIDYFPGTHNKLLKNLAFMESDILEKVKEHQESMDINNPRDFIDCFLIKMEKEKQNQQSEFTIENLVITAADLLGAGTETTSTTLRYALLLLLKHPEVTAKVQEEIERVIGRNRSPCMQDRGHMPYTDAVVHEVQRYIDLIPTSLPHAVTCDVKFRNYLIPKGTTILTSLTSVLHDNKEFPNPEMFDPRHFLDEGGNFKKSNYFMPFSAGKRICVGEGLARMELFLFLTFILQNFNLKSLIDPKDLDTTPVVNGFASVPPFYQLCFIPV
# CYP2C19 activ: increases human CYP2C19 enzyme activity; recombinant CYP2C19, luciferin-H EGE luminescence; hits give high values; 0 = fully inhibited enzyme, 1 = untreated enzyme; 96,000 tested, under 10 active; activation factor at 5 µM; P33261; AID 1025;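 active = activation factor of at least 2 at 5 µM in the primary screen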;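 also: 0 = wells with 2.5 mM tranylcypromine and 1 = vehicle-only wells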
# CYP2C9 inh: blocks human cytochrome P450 2C9; 20% of 96,000 active; AID 777; CYP2C9 Supersomes, luciferin-H conversion, luminescence; inhibition, % at 5 µM;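 active = blocking of liver enzyme CYP2C9 beyond about 50% at 5 µM, limit read from the data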
# Plk1 PBD FP: Plk1 (human) PBD binding inhibition | P53350 | Plk1 PBD phosphopeptide binding, fluorescence polarization | inhibition, %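 (tested at about 20 µM)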 | 0.13% of 97,000 active | AID 693; in the data active = inhibition above about 34%, passing the limit was not always enough
# PLK1 kinase inh: PLK1 (human) kinase inhibition; recombinant PLK1 kinase, TR-FRET peptide phosphorylation; inhibition, % at 10 µM; 0.53% of 97,000 active;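 active = inhibition of 50% or more in the single-concentration screen; inactive = inhibition below 50%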;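 also: 0% = DMSO max control and 100% = H-89 dihydrochloride min control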
# * = called active by the depositor; x = no result given.
SMILES,CYP2C9 act,CYP2C19 inhib,CYP2C19 activ,CYP2C9 inh,Plk1 PBD FP,PLK1 kinase inh
CCS(=O)(=O)c1ccc2c(c1)N(S(=O)(=O)c1ccc(OC)cc1)CC(C(=O)O)O2 (stereo not given),x,x,x,x,-5,-10
Cc1ccc2c(NC(=O)C3CC3)c(C)ccc2n1,1.1,-8,1.1,-14,-13,-4
COc1ccccc1-c1ccc(=O)n(CC(=O)NC(C)(C)C)n1,1.4,-1,1,-43,-35,8
O=C1NN=C(c2ccc(Cl)cc2)CC1c1cccc(Cl)c1 (stereo not given),0.8,68*,0.3,18,37,-3
O=C(CN1C(=O)C2CC=C(Cl)CC2C1=O)N1CCOCC1 (stereo not given),x,x,x,x,-3,-7
CC(C)CNC(=O)COc1ncnc2ccccc12,0.8,-1,1,19,19,-2
COc1ccccc1NS(=O)(=O)c1ccc(O)c(C(N)=O)c1,0.9,100*,0,14,-13,-13
CCOC(=O)C1(S(=O)(=O)c2ccc(Cl)cc2)CCN(Cc2ccc(C)cc2)CC1,0,92*,0.1,99*,20,-3
O=C(Nc1ccncc1)c1cccc(F)c1,0.8,56*,0.4,23,3,19
FC(F)Oc1ccc(/C=N/c2c(-c3ccc(OC(F)F)cc3)nc3n2CCS3)cc1,x,x,x,x,-2,-14
CCOC(=O)c1oc2cccc(OC(C)=O)c2c1C,1.2,76*,0.2,-23,0,5
Cc1cnc(NC(=O)CSc2ccc(Cl)cc2)s1,0.5,69*,0.3,49,9,-7
C/C=C/c1ccc(OCCCNC(C)CC)c(OC)c1 (stereo not given),0.6,8,0.9,42,-12,-3
CN(C)c1ccc(C2NCC(CCl)O2)cc1 (stereo not given),1.1,17,0.8,-8,8,-8
COc1ccc(C2N=C(c3ccccc3)C(C)(C)N2O)cc1 (stereo not given),0.9,83*,0.2,12,-28,-7
N=c1n(CCN2CCOCC2)c2ccccc2n1Cc1ccccc1Br,1,0,1,0,-11,0
CN(c1cccc(NC(=O)c2ccc(Cl)c(S(=O)(=O)Nc3ccccc3)c2)c1)S(C)(=O)=O,0,85*,0.2,97*,-17,-6
Cc1cccc(OCCOC(=O)C2CCN(S(=O)(=O)c3cccs3)CC2)c1,0.3,47,0.5,65*,7,-2
CCC(CC)C1C(C#N)=C(N)Oc2cc(C)oc(=O)c21 (stereo not given),0.3,96*,0,72*,18,-8
CN1CCN(CP(=O)(N2CCOCC2)N2CCOCC2)CC1,0.9,-5,1,11,7,-12
Cc1cccc(-n2c(Cc3cc(=O)[nH]c(=O)[nH]3)nnc2SCC(=O)N2CCCCC2)c1,1,-14,1.1,-4,2,-12
COc1ccc(/C=N/NC(=O)c2cccc([N+](=O)[O-])c2)cc1OS(=O)(=O)c1ccccc1,0.9,24,0.8,10,10,-5
CCOC(=O)Cn1c(=O)oc2cc(S(=O)(=O)Nc3ccc(N(CC)CC)cc3C)ccc21,0.4,67*,0.3,61*,18,-8
CN(CCc1ccccn1)C(=O)Nc1ccc(F)cc1,0.9,38,0.6,8,10,1
CCOP(=O)(OCC)C(C#N)=C1SCN(c2ccccc2)CS1,x,x,x,x,-3,-18
SMILES,CYP2C9 act,CYP2C19 inhib,CYP2C19 activ,CYP2C9 inh,Plk1 PBD FP,PLK1 kinase inh
CCOC(=O)C1=C(C)C(c2ccc(OC)cc2)NC(=S)N1 (stereo not given),0.2,59*,0.4,82*,5,-11
Cc1cc(NC(=O)CCCSc2nc(-c3ccco3)cc(C(F)(F)F)n2)n(-c2ccccc2)n1,x,x,x,x,-6,1
COc1cccc(NS(=O)(=O)CC23CCC(CC2=O)C3(C)C)c1 (stereo not given),0.9,59*,0.4,6,-20,-7
CCN(CC)S(=O)(=O)c1cccc(C(=O)N[C@H](C(=O)OCC(N)=O)C(C)C)c1,0.7,9,0.9,28,-6,-36
Nc1ccccc1-c1nnc(SCc2ccccc2Cl)[nH]c1=O,0.1,43,0.6,88*,10,-32
COc1cc(C2C3=C(CC(C)(C)CC3=O)N(C)C(=O)N2C)cc(OC)c1OC (stereo not given),0.7,-7,1.1,31,21,-3
O=C(CCSc1ccc(Cl)c(Cl)c1)NC12CC3CC(CC(C3)C1)C2,0.9,29,0.7,13,-22,-11
Cc1onc(-c2ccccc2Cl)c1C(=O)Nc1cccc2cccnc12,0.5,76*,0.2,46,-1,-10
N#CCCN(C(=O)CSc1ccc2c(c1)OCCO2)c1ccc(F)cc1,0.9,47,0.5,11,9,-4
Cc1ccc(-n2ncc(-c3nnc(SCC(=O)NC4CCCC4)o3)c2N)cc1C,0.6,12,0.9,40,x,x
Cc1ccc(C(=O)C(C)OC(=O)c2cc3cc([N+](=O)[O-])ccc3oc2=O)cc1 (stereo not given),0.1,16,0.8,88*,-7,-8
COc1ccc(C2=C(C=Nc3c(C)n(C)n(-c4ccccc4)c3=O)C(c3ccccc3C)c3ccccc3O2)cc1OC (stereo not given),0.6,14,0.9,40,-22,-10
CS(=O)(=O)NCCOc1ccc(S(=O)(=O)N2CCCc3ccccc32)cc1,2.1*,75*,0.2,-111,4,-12
COCCNc1nc(SCC(=O)N2CCN(c3ccccc3)CC2)nc2ccccc12,x,x,x,x,2,-11
COc1ccc(C(c2nnnn2Cc2ccccc2)N2CCN(c3ccccc3)CC2)cc1 (stereo not given),0.1,91*,0.1,86*,x,x
Cc1nn(-c2ccccc2)c2sc(C(=O)N(CC(=O)NC3CCCC3)Cc3ccco3)cc12,0.3,72*,0.3,70*,17,-19
COCCNC(C(=O)Nc1cc(Cl)cc(Cl)c1)c1ccccc1 (stereo not given),0.3,54*,0.5,70*,24,-8
CC1CCCN(C(=O)Cn2c(-c3nonc3N)nc3ccccc32)C1 (stereo not given),0.8,36,0.6,22,-15,-5
CSc1nc(NC(C)(C)C)nc(Oc2ccc(=O)n(C)n2)n1,1.1,-4,1,-9,-2,-9
CCOC(=O)c1cnn(-c2ccccc2)c1NC(=O)CSc1nnc(-c2cccs2)n1CC,1.1,8,0.9,-8,-7,-5
